Assay results taken from PubChem BioAssay (NCI).
The panel holds about 79,000 compounds, 15% with a hit somewhere; the sample as a whole holds those more often. Unmarked numbers belong to inactive results. Activity calls are given as the source filed them. Rule as the data show it: active = growth inhibition above about 70%; inactive = the rest.

Key:
[1] = NCI Yeast Anticancer Drug Screen. Data for the rad52 strain (AID 147);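 also: 0% = growth of vehicle-treated control cultures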; conditions: S. cerevisiae rad52 mutant growth inhibition, active compounds read high
How it was run: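 Screen used a yeast mutant impaired in DNA repair. After compound exposure, growth was measured. Values reflect inhibition compared with vehicle-treated cells.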

[2] = NCI Yeast Anticancer Drug Screen. Data for the wt1 strain (AID 149);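 also: 0% = growth of vehicle-treated wt1 cultures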; conditions: S. cerevisiae wt1 strain (SPY 50644) growth inhibition, active compounds read high
How it was run: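 Measured: growth of wt1 yeast under compound versus vehicle treatment, reported as inhibition.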

[3] = NCI Yeast Anticancer Drug Screen. Data for the rad50EPP+ strain (AID 151);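 also: 0% = growth of vehicle-treated control cultures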; conditions: S. cerevisiae rad50 mutant strain, active compounds read high
How it was run: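 Exposing the rad50EPP+ strain to each compound, growth was compared with vehicle-only cultures to give inhibition.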

[4] = NCI Yeast Anticancer Drug Screen. Data for the mgt1 strain (AID 153); conditions: S. cerevisiae mgt1 mutant growth inhibition, active compounds read high
How it was run: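 Genetically defined yeast (mgt1) treated with compound; inhibition of growth expressed against vehicle-treated controls.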

[5] = NCI Yeast Anticancer Drug Screen. Data for the rad50 strain (AID 155);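 also: 0% = growth of vehicle-only cultures of the same strain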; conditions: S. cerevisiae rad50 strain growth inhibition, active compounds read high
How it was run: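 Growth of the mutant yeast was measured after compound exposure and referenced to vehicle-treated cultures.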

[6] = NCI Yeast Anticancer Drug Screen. Data for the mec2-1 strain (AID 157); conditions: S. cerevisiae mec2-1 strain, active compounds read high
How it was run: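 Readout is yeast growth inhibition, normalised to vehicle-treated controls, in the mec2-1 strain exposed to compound.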

[7] = NCI Yeast Anticancer Drug Screen. Data for the rad14 strain (AID 159);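 also: 0% = growth of vehicle-treated control cultures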; conditions: S. cerevisiae rad14 strain growth inhibition, active compounds read high
How it was run: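 Here, inhibition of yeast growth was measured after compound exposure, using a strain with a genetic defect in DNA damage repair and vehicle-treated cultures as the reference.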

[8] = NCI Yeast Anticancer Drug Screen. Data for the sgs1 mgt1 strain (AID 161);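 also: 0% = growth of cultures given vehicle only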; conditions: S. cerevisiae sgs1 mgt1 strain, active compounds read high
How it was run: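 This yeast growth screen uses a strain with defined DNA-repair lesions; compound-treated growth is compared with vehicle-treated growth.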

[9] = NCI Yeast Anticancer Drug Screen. Data for the CLN2oe strain (AID 163);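 also: 0% = growth of vehicle-only control cultures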; conditions: S. cerevisiae CLN2oe strain, active compounds read high
How it was run: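 Values reflect how much compound exposure reduced yeast growth, referenced to vehicle-exposed cells. Assay organism is a strain with a defined genetic change affecting cell-cycle control.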

[10] = NCI Yeast Anticancer Drug Screen. Data for the cln2 rad14 strain (AID 165);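 also: 0% = growth equal to vehicle treated cultures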; conditions: S. cerevisiae cln2 rad14 strain, active compounds read high
How it was run: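 Relative to vehicle controls, growth inhibition of compound-treated cln2 rad14 yeast was recorded.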

[11] = NCI Yeast Anticancer Drug Screen. Data for the bub3 strain (AID 167); conditions: S. cerevisiae bub3 mutant strain, active compounds read high
How it was run: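 Whole-cell yeast assay. The mutant strain was incubated with compounds, and growth inhibition was determined by comparison with vehicle-treated cells.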

[12] = NCI Yeast Anticancer Drug Screen. Data for the wt2 strain (AID 169);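 also: 0% = growth of vehicle-treated yeast cultures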; conditions: S. cerevisiae wt2 strain growth inhibition, active compounds read high
How it was run: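 Values express reduction in yeast growth under compound treatment, referenced to vehicle-treated cells.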

[13] = NCI Yeast Anticancer Drug Screen. Data for the mlh1 strain (AID 171);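 also: 0% = growth of vehicle-treated control cultures of the same strain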; conditions: S. cerevisiae mlh1 strain growth inhibition, active compounds read high
How it was run: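 Steps: expose the defined-mutant yeast strain to compound; expose a parallel culture to vehicle; measure growth; express compound effect as inhibition relative to the vehicle culture.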

[14] = NCI Yeast Anticancer Drug Screen. Data for the sgs1 strain (AID 173);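 also: 0% = growth of vehicle-only control cultures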; conditions: S. cerevisiae sgs1 mutant, active compounds read high
How it was run: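 Treat defined-mutant yeast with compound; measure growth; calculate inhibition relative to vehicle-treated cells.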

[15] = NCI Yeast Anticancer Drug Screen. Data for the mlh1 rad18 strain (AID 175); conditions: S. cerevisiae mlh1 rad18 strain growth inhibition, active compounds read high
How it was run: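 Test agents were incubated with a yeast strain of defined genotype (DNA damage repair defect). Inhibition of growth was derived by comparison with vehicle-exposed cultures.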

[16] = NCI Yeast Anticancer Drug Screen. Data for the rad18 strain (AID 177); conditions: S. cerevisiae rad18 mutant growth inhibition, active compounds read high
How it was run: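 A genetically defined yeast mutant impaired in DNA damage repair was treated with test compounds, then its growth was measured against cultures receiving vehicle alone.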

[17] = at 5.0 µM (retest, dose inferred, filed as 0.5)
[18] = at 50.0 µM (retest, dose inferred, filed as 5.0)

For `O=C(O)c1ccccc1/C=N/N=C1c2ccccc2-c2ccccc21`, which growth inhibition ([1]; at 1.2 µM) is on record?
The growth inhibition was -3%.

And the growth inhibition ([1]; at 3.7 µM)?
The growth inhibition was -1%.

And the growth inhibition ([1]; at 11.0 µM)?
The growth inhibition was -1%.

What about the growth inhibition ([1]; at 33.0 µM) of the same compound?
The growth inhibition was 0%.

And the growth inhibition ([1]; at 100.0 µM)?
Its growth inhibition is 2%.

And the growth inhibition ([2]; at 1.2 µM)?
The growth inhibition was -1%.

And the growth inhibition ([2]; at 3.7 µM)?
The growth inhibition was 0%.

What about the growth inhibition ([2]; at 11.0 µM) of the same compound?
Its growth inhibition is 1%.

And the growth inhibition ([2]; at 33.0 µM)?
Its growth inhibition is 0%.

And the growth inhibition ([2]; at 100.0 µM)?
Its growth inhibition is 7%.

And the growth inhibition ([3]; at 1.2 µM)?
Its growth inhibition is -4%.

What about the growth inhibition ([3]; at 3.7 µM) of the same compound?
Its growth inhibition is 3%.

What about the growth inhibition ([3]; at 11.0 µM) of the same compound?
Its growth inhibition is -2%.

And the growth inhibition ([3]; at 33.0 µM)?
The growth inhibition was 9%.

And the growth inhibition ([3]; at 100.0 µM)?
The growth inhibition was 15%.

What about the growth inhibition ([4]; at 1.2 µM) of the same compound?
Its growth inhibition is -1%.

And the growth inhibition ([4]; at 3.7 µM)?
The growth inhibition was 0%.

What about the growth inhibition ([4]; at 11.0 µM) of the same compound?
The growth inhibition was 0%.

What about the growth inhibition ([4]; at 33.0 µM) of the same compound?
Its growth inhibition is -1%.

And the growth inhibition ([4]; at 100.0 µM)?
The growth inhibition was 3%.

What about the growth inhibition ([5]; at 1.2 µM) of the same compound?
The growth inhibition was 0%.

What about the growth inhibition ([5]; at 3.7 µM) of the same compound?
The growth inhibition was -6%.

What about the growth inhibition [5, 17] of the same compound?
The growth inhibition was 10%.

And the growth inhibition ([5]; at 11.0 µM)?
The growth inhibition was 7%.

And the growth inhibition ([5]; at 33.0 µM)?
The growth inhibition was 0%.

What about the growth inhibition [5, 18] of the same compound?
Its growth inhibition is 45%.

And the growth inhibition ([5]; at 50.0 µM)?
The growth inhibition was 50.8%.

What about the growth inhibition ([5]; at 100.0 µM) of the same compound?
Its growth inhibition is 13%.

And the growth inhibition ([6]; at 1.2 µM)?
Its growth inhibition is -2%.

And the growth inhibition ([6]; at 3.7 µM)?
Its growth inhibition is -1%.

What about the growth inhibition [6, 17] of the same compound?
Its growth inhibition is 2%.

And the growth inhibition ([6]; at 11.0 µM)?
The growth inhibition was -2%.

And the growth inhibition ([6]; at 33.0 µM)?
Its growth inhibition is 0%.

And the growth inhibition [6, 18]?
The growth inhibition was 15%.

What about the growth inhibition ([6]; at 50.0 µM) of the same compound?
Its growth inhibition is 61.4%.

What about the growth inhibition ([6]; at 100.0 µM) of the same compound?
Its growth inhibition is 11%.

And the growth inhibition ([7]; at 1.2 µM)?
The growth inhibition was 0%.

What about the growth inhibition ([7]; at 3.7 µM) of the same compound?
The growth inhibition was -1%.

And the growth inhibition ([7]; at 11.0 µM)?
The growth inhibition was 0%.

And the growth inhibition ([7]; at 33.0 µM)?
Its growth inhibition is -10%.

And the growth inhibition ([7]; at 100.0 µM)?
Its growth inhibition is 8%.

And the growth inhibition [8, 17]?
The growth inhibition was -7%.

And the growth inhibition [8, 18]?
Its growth inhibition is 60%.

And the growth inhibition ([8]; at 50.0 µM)?
Its growth inhibition is 50%.

And the growth inhibition ([9]; at 1.2 µM)?
Its growth inhibition is -4%.

What about the growth inhibition ([9]; at 3.7 µM) of the same compound?
Its growth inhibition is 0%.

And the growth inhibition ([9]; at 11.0 µM)?
The growth inhibition was 0%.

And the growth inhibition ([9]; at 33.0 µM)?
The growth inhibition was -5%.

What about the growth inhibition ([9]; at 100.0 µM) of the same compound?
Its growth inhibition is 1%.

What about the growth inhibition [10, 17] of the same compound?
The growth inhibition was -23%.

And the growth inhibition [10, 18]?
Its growth inhibition is 79% (active).

And the growth inhibition ([10]; at 50.0 µM)?
Its growth inhibition is 45.7%.

And the growth inhibition ([11]; at 1.2 µM)?
The growth inhibition was -3%.

What about the growth inhibition ([11]; at 3.7 µM) of the same compound?
Its growth inhibition is -1%.

And the growth inhibition [11, 17]?
Its growth inhibition is -9%.

What about the growth inhibition ([11]; at 11.0 µM) of the same compound?
Its growth inhibition is 9%.

And the growth inhibition ([11]; at 33.0 µM)?
Its growth inhibition is 7%.

What about the growth inhibition [11, 18] of the same compound?
Its growth inhibition is -3%.

And the growth inhibition ([11]; at 50.0 µM)?
Its growth inhibition is 48.5%.

What about the growth inhibition ([11]; at 100.0 µM) of the same compound?
The growth inhibition was 4%.

And the growth inhibition ([12]; at 1.2 µM)?
Its growth inhibition is -1%.

And the growth inhibition ([12]; at 3.7 µM)?
Its growth inhibition is 0%.

And the growth inhibition ([12]; at 11.0 µM)?
The growth inhibition was -1%.

And the growth inhibition ([12]; at 33.0 µM)?
Its growth inhibition is 0%.

What about the growth inhibition ([12]; at 100.0 µM) of the same compound?
Its growth inhibition is 5%.

And the growth inhibition ([13]; at 1.2 µM)?
Its growth inhibition is 1%.

And the growth inhibition ([13]; at 3.7 µM)?
Its growth inhibition is 2%.

What about the growth inhibition ([13]; at 11.0 µM) of the same compound?
The growth inhibition was 1%.

What about the growth inhibition ([13]; at 33.0 µM) of the same compound?
Its growth inhibition is -9%.

What about the growth inhibition ([13]; at 100.0 µM) of the same compound?
Its growth inhibition is 8%.

What about the growth inhibition ([14]; at 1.2 µM) of the same compound?
The growth inhibition was 0%.

And the growth inhibition ([14]; at 3.7 µM)?
Its growth inhibition is 2%.

What about the growth inhibition ([14]; at 11.0 µM) of the same compound?
Its growth inhibition is 1%.

And the growth inhibition ([14]; at 33.0 µM)?
The growth inhibition was 4%.

What about the growth inhibition ([14]; at 100.0 µM) of the same compound?
Its growth inhibition is 3%.

And the growth inhibition [15, 17]?
Its growth inhibition is -1%.

And the growth inhibition [15, 18]?
Its growth inhibition is 39%.

And the growth inhibition ([15]; at 50.0 µM)?
The growth inhibition was 68.5%.

And the growth inhibition ([16]; at 1.2 µM)?
Its growth inhibition is -3%.

What about the growth inhibition ([16]; at 3.7 µM) of the same compound?
The growth inhibition was -1%.

And the growth inhibition ([16]; at 11.0 µM)?
The growth inhibition was 2%.

And the growth inhibition ([16]; at 33.0 µM)?
The growth inhibition was -4%.

And the growth inhibition ([16]; at 100.0 µM)?
Its growth inhibition is 6%.
